Assay results as given in PubChem BioAssay (EPA / NIEHS).
Calls of active or inactive are those of the source. The calls were made as follows: active = hit-call score of the fitted dose curve at least 0.9, where 1 is the maximum; inactive = score below 0.9.

Columns and labels:
[1] = ATG_DR4_LXR_CIS: Attagene CIS-FACTORIAL HepG2 Assay for human Liver X Receptor (LXR), DR4 submotif (AID 2282929); details: HepG2 Attagene DR4 cis-reporter, mRNA transcription; AC50: actives raise or lower the signal unless noted; outcome: actives raise or lower the signal unless noted
How it was run: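 Measures endogenous transcription factor activity via a DR4-driven reporter transcript in human HepG2 cells. Compounds incubated 24 h; mRNA quantified by RT-PCR and capillary electrophoresis, analysed as gain or loss of signal versus DMSO.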

[2] = biological target: Aryl hydrocarbon receptor (Homo sapiens) (UniProt P35869); assay: ATG_Ahr_CIS: Attagene CIS-FACTORIAL HepG2 Assay for human Aryl Hydrocarbon Receptor (Ahr) (AID 2282930); details: HepG2 AhR cis-factorial reporter transcription; actives raise or lower the signal
How it was run: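 Transient MRTU transfection of HepG2 → 24 h compound exposure → total RNA, oligo(dT) RT → PCR, 6-FAM extension, HpaI cut → CE fluorescence. DMSO = baseline; bidirectional curve fit.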

[3] = ATG_AP_1_CIS: Attagene CIS-FACTORIAL HepG2 Assay for human Activator Protein 1 (AP-1) (AID 2282931); details: HepG2 Attagene cis-factorial AP-1 reporter mRNA; actives raise or lower the signal
How it was run: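 Bidirectional concentration-response fitting against DMSO controls. Underlying signal: reporter mRNA from cis-promoter constructs in transiently transfected HepG2, measured after 24 h by RT-PCR and capillary electrophoresis.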

[4] = ATG_AP_2_CIS: Attagene CIS-FACTORIAL HepG2 Assay for human Activator Protein 2 (AP-2) (AID 2282932); details: HepG2 AP-2 cis-reporter, Attagene transcription factor profiling; AC50: actives raise or lower the signal unless noted; outcome: actives raise or lower the signal unless noted
How it was run: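 Endogenous transcription factor activity is reported through transfected multiplex reporter constructs in HepG2, after 24 h of compound exposure. Transcripts were quantified by RT-PCR and capillary electrophoresis of fluorescent fragments. Bidirectional fit against DMSO.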

[5] = ATG_BRE_CIS: Attagene CIS-FACTORIAL HepG2 Assay for human Bone Morphogenetic Protein (BMP) Response Element (BRE) (AID 2282933); details: HepG2 BMP response element reporter, Attagene transcription factor profiling; actives raise or lower the signal
How it was run: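 Multiplexed cis-reporter assay, HepG2, 24 h exposure. mRNA from reporter units quantified via RT-PCR/CE; DMSO baseline; bidirectional curve fit.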

[6] = biological target: Retinoic acid receptor alpha (Homo sapiens) (UniProt P10276); assay: ATG_DR5_RAR_CIS: Attagene CIS-FACTORIAL HepG2 Assay for human Retinoic Acid Receptor Alpha (RARE), DR5 submotif (AID 2282934); details: HepG2 Attagene cis-factorial RARE DR5 reporter, mRNA; actives raise or lower the signal;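 as to AC50: reporter responds to endogenous RAR alpha beta and gamma in HepG2 not RARA alone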
How it was run: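 Transient MRTU transfection of HepG2; 24 h compound treatment; TriZol RNA, oligo(dT) RT, PCR, FAM labelling, capillary electrophoresis. Bidirectional fit vs DMSO. Endogenous TF activity at DR5 RARE.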

[7] = biological target: Transcription factor E2F1 (Homo sapiens) (UniProt Q01094); assay: ATG_E2F_CIS: Attagene CIS-FACTORIAL HepG2 Assay for human E2F Transcription Factor 1 (AID 2282935); details: HepG2 Attagene cis-reporter, E2F reporter RNA transcripts; actives raise or lower the signal
How it was run: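 Gain or loss of reporter transcript, fitted against DMSO, reflects E2F1-driven transcription. Transiently transfected HepG2 dosed 24 h before RNA isolation. Quantified by fluorescent RT-PCR products separated by capillary electrophoresis.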

[8] = ATG_E_Box_CIS: Attagene CIS-FACTORIAL HepG2 Assay for human Enhancer Box (E-box) (AID 2282936); details: HepG2 E-box cis-reporter transcription, actives raise or lower the signal
How it was run: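 E-box-driven reporter transcripts measured in transiently transfected HepG2 after 24 h exposure: RNA reverse-transcribed, PCR-amplified, fluorescently labelled, digested and resolved by capillary electrophoresis. Gain or loss relative to DMSO.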

[9] = ATG_M_61_CIS: Attagene CIS-FACTORIAL HepG2 Assay for M61 Transcription Factor (Internal Marker) (AID 2282937); details: HepG2 Attagene CIS-FACTORIAL M61 internal marker reporter; actives raise or lower the signal
How it was run: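 Fluorescence from labelled cDNA fragments, separated by capillary electrophoresis, quantifies reporter induction. HepG2 cells bearing transiently transfected cis-promoter MRTUs were incubated with test chemical for 24 h; DMSO defined baseline for gain/loss fitting.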

[10] = ATG_EGR_CIS: Attagene CIS-FACTORIAL HepG2 Assay for human Early Growth Response 1 (EGR1) (AID 2282938); details: HepG2 Attagene CIS-FACTORIAL EGR reporter mRNA; actives raise or lower the signal
How it was run: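 Cell-based multiplex transcription assay: HepG2 carrying transfected cis-element reporter units, 24 h chemical treatment. Fluorescence from capillary electrophoresis of RT-PCR products gives mRNA levels; fitting is bidirectional relative to DMSO.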

[11] = ATG_M_19_CIS: Attagene CIS-FACTORIAL HepG2 Assay for M19 Transcription Factor (Internal Marker) (AID 2282939); details: HepG2 Attagene CIS-FACTORIAL M19 internal marker reporter; actives raise or lower the signal
How it was run: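 Signals come from fluorescence of labelled reporter-specific PCR fragments resolved by capillary electrophoresis, following 24 h treatment of HepG2 cells transfected with cis-promoter reporter units; activity was fitted in both directions relative to DMSO.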

[12] = ATG_ERE_CIS: Attagene CIS-FACTORIAL HepG2 Assay for Estrogen Response Element (ERE) (AID 2282940); details: HepG2 ERE cis-reporter, Attagene RNA transcript; actives raise or lower the signal
How it was run: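 Fluorescence of capillary-separated, FAM-labelled reporter cDNA fragments indicates reporter mRNA levels in HepG2 cells exposed to chemicals for 24 h. Transient transfection with cis-regulated units; data fitted in both directions against DMSO.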

[13] = ATG_Ets_CIS: Attagene CIS-FACTORIAL HepG2 Assay for human Erythroblast Transformation Specific (ETS) (AID 2282941); details: HepG2 ETS cis-reporter transcription; AC50: actives raise or lower the signal unless noted; outcome: actives raise or lower the signal unless noted
How it was run: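 Bidirectional fit versus DMSO of reporter mRNA signal, detected by RT-PCR and capillary electrophoresis in HepG2 cells transiently transfected with cis-element reporters and dosed 24 h.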

[14] = biological target: Hepatocyte nuclear factor 3-beta (Homo sapiens) (UniProt Q9Y261); assay: ATG_FoxA2_CIS: Attagene CIS-FACTORIAL HepG2 Assay for human Forkhead box A2 (FOXA2) (AID 2282942); details: HepG2 cis-reporter transcription factor activity, 24 h; actives raise or lower the signal
How it was run: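 In transiently transfected human HepG2 cells, promoter-driven reporter mRNA levels after 24 h chemical exposure are determined via RT-PCR with capillary electrophoresis. DMSO serves as baseline for bidirectional fitting.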

[15] = ATG_FoxO_CIS: Attagene CIS-FACTORIAL HepG2 Assay for human Forkhead box O (FoxO) (AID 2282943); details: HepG2 Attagene cis-reporter, FoxO element, mRNA; actives raise or lower the signal
How it was run: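 HepG2, transient MRTU transfection (cis element, endogenous TFs). Dose 24 h. TriZol RNA → oligo(dT) RT → PCR → 6-FAM primer extension → HpaI cut → CE. Gain/loss vs DMSO.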

[16] = ATG_GLI_CIS: Attagene CIS-FACTORIAL HepG2 Assay for human Zinc Finger Protein GLI1 (AID 2282945); details: HepG2, Attagene cis-factorial reporter mRNA, GLI element; actives raise or lower the signal
How it was run: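 Bidirectional curve fits relative to DMSO, using reporter mRNA levels from RT-PCR plus capillary electrophoresis. Cells were HepG2 transiently carrying cis-regulated reporter constructs, harvested 24 h after dosing.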

[17] = biological target: Bile acid receptor (Homo sapiens) (UniProt Q96RI1); assay: ATG_IR1_CIS: Attagene CIS-FACTORIAL HepG2 Assay for human Nuclear Receptor Subfamily 1 Group H Member 4 (NR1H4), IR1 submotif (AID 2282946); details: IR1 reporter transcription, actives raise or lower the signal
How it was run: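 HepG2 cells transiently transfected with multiplexed cis-element reporter units read endogenous transcription factor activity. After 24 h compound exposure, reporter mRNA was quantified by RT-PCR, fluorescent labelling, HpaI digestion and capillary electrophoresis; bidirectional fitting versus DMSO baseline.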

[18] = ATG_GRE_CIS: Attagene CIS-FACTORIAL HepG2 Assay for human Glucocorticoid Response Elements (GRE) (AID 2282947); details: HepG2 GRE cis-reporter, Attagene multiplex mRNA; AC50: actives raise or lower the signal unless noted; outcome: actives raise or lower the signal unless noted
How it was run: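 Reporter transcripts read by RT-PCR with capillary electrophoresis fluorescence after a 24 h chemical exposure of HepG2 cells transiently transfected with multiple cis-element reporter units. Gain or loss fitted against DMSO.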

[19] = ATG_ISRE_CIS: Attagene CIS-FACTORIAL HepG2 Assay for human Interferon Regulatory Factor 1 (IRF1) binding to an Interferon-Stimulated Response Element (ISRE) (AID 2282948); details: HepG2 ISRE cis-reporter (Attagene), mRNA transcription readout; actives raise or lower the signal
How it was run: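 Uses HepG2 liver cells transfected with cis-regulated reporters and measures mRNA 24 h post-dosing through RT-PCR, primer-extension labelling and capillary electrophoresis, with DMSO as negative control.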

[20] = ATG_GATA_CIS: Attagene CIS-FACTORIAL HepG2 Assay for human GATA Binding Protein (AID 2282944); details: HepG2 GATA cis-element reporter, Attagene multiplex mRNA; actives raise or lower the signal
How it was run: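 After transfecting HepG2 cells with multiple cis-regulated reporter units, chemicals are dosed for 24 h; isolated RNA undergoes RT-PCR and fluorescent labeling before capillary electrophoresis, with activity expressed against DMSO.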

Measured: AC50

Sequence of Transcription factor E2F1 (Homo sapiens) (Q01094 whole entry, looked up): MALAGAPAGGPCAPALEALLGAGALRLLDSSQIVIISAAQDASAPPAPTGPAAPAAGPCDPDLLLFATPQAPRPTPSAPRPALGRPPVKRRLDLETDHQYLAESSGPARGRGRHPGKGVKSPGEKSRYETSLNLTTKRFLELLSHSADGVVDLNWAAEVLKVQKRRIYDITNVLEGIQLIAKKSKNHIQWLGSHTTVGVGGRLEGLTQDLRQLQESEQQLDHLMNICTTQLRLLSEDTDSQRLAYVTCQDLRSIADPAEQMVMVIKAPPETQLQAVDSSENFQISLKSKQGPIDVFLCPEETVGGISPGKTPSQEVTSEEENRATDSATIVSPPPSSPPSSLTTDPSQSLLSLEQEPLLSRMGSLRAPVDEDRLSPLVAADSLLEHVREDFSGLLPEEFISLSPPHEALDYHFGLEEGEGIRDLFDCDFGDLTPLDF
Sequence of Retinoic acid receptor alpha (Homo sapiens) (P10276 whole entry, looked up): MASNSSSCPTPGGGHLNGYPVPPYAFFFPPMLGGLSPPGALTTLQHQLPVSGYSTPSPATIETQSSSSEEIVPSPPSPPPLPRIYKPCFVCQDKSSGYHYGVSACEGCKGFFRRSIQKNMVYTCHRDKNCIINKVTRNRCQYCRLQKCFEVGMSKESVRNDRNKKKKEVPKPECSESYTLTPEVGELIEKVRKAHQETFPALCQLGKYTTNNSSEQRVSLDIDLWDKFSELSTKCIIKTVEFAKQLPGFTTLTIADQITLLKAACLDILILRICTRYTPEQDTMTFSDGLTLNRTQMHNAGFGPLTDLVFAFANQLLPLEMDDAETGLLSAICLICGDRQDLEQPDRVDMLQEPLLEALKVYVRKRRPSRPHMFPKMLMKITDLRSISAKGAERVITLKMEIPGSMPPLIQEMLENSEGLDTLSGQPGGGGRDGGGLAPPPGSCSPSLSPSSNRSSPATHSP
Sequence of Hepatocyte nuclear factor 3-beta (Homo sapiens) (Q9Y261 whole entry, looked up): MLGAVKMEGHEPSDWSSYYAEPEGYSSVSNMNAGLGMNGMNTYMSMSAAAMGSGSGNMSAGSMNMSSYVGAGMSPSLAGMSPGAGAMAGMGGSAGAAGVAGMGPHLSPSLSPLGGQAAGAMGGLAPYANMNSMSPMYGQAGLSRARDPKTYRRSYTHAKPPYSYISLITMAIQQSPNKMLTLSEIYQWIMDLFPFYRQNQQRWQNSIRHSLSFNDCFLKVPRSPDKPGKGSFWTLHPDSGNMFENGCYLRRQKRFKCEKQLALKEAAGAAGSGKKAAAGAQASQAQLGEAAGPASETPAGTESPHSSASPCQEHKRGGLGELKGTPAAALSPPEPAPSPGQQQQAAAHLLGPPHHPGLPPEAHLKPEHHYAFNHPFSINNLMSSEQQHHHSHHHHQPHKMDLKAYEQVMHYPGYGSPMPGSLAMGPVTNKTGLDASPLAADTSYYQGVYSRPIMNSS
Sequence of Bile acid receptor (Homo sapiens) (Q96RI1 whole entry, looked up): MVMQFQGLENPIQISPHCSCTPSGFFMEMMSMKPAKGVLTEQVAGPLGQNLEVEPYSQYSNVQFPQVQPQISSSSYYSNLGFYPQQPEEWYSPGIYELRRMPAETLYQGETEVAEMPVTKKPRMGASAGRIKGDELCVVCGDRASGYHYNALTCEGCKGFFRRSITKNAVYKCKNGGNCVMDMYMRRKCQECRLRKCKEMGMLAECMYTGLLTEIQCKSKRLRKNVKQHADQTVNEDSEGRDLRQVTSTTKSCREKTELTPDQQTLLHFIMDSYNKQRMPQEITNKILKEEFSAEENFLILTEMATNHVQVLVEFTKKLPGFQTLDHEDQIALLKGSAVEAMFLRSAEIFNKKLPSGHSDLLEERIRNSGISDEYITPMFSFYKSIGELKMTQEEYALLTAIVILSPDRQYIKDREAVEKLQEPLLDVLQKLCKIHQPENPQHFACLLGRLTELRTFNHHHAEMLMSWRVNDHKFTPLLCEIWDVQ
Sequence of Aryl hydrocarbon receptor (Homo sapiens) (P35869 whole entry, looked up): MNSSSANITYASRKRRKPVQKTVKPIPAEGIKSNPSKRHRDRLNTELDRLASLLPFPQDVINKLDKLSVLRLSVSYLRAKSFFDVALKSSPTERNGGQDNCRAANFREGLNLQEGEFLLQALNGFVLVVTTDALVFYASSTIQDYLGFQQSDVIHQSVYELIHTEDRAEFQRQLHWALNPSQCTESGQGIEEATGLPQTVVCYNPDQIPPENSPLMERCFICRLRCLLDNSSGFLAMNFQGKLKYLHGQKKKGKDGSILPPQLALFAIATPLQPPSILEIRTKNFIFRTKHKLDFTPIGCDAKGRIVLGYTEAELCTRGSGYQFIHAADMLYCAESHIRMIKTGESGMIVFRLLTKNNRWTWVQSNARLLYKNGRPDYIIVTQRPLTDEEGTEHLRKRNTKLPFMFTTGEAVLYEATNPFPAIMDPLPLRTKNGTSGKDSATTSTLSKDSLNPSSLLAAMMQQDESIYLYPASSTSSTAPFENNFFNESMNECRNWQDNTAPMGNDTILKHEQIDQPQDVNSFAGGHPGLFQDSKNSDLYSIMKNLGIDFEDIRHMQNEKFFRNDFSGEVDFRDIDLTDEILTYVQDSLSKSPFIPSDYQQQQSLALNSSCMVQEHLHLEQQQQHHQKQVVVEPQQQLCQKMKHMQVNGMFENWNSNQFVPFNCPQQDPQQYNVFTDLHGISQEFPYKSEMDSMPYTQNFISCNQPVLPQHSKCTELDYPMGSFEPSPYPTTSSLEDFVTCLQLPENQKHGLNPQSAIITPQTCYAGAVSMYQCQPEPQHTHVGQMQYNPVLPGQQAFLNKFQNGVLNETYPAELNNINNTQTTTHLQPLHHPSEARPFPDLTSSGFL

CC(C)(c1ccc(Oc2ccc(N)cc2)cc1)c1ccc(Oc2ccc(N)cc2)cc1
not listed: [20]
inactive: all other assays above

O=S(=O)(c1ccc(OCc2ccccc2)cc1)c1ccccc1O
active: [1] 33.4 µM | [2] 46.8 µM | [6] 31.7 µM | [10] 33.4 µM | [13] 33.4 µM | [16] 51.1 µM | [17] 56 µM | [18] 42.4 µM | [19] 48.7 µM
not listed: [15] | [20]
inactive: all other assays above

CC(C)(O)C(=O)c1ccccc1
not listed: [15]
inactive: all other assays above

COc1cccc(O)c1
not listed: [13] | [15] | [19]
inactive: all other assays above

CCCCCCc1ccc(N)cc1
active: [2] 45.5 µM | [12] 5.06 µM | [19] 26.9 µM
not listed: [20]
inactive: all other assays above

CCO[Si](C)(C)OCC
not listed: [13]
inactive: all other assays above

O=C(O)CN(CCCN(CC(=O)O)CC(=O)O)CC(=O)O
active: [1] 6.63 µM | [10] 6.32 µM
not listed: [20]
inactive: all other assays above

OCC(F)(F)C(F)(F)C(F)(F)C(F)(F)C(F)(F)C(F)(F)C(F)(F)C(F)(F)C(F)(F)C(F)(F)C(F)(F)F
active: [12] 72.3 µM
not listed: [16]
inactive: all other assays above

NNC(=O)CCCCC(=O)NN
not listed: [15] | [20]
inactive: all other assays above

C=CC(=O)OCCC(F)(F)C(F)(F)C(F)(F)C(F)(F)C(F)(F)C(F)(F)C(F)(F)C(F)(F)F
active: [6] 15.2 µM | [12] 22.6 µM
not listed: [13] | [16]
inactive: all other assays above

Cc1cc(C(=C2C=CC(=Nc3ccc(S(=O)(=O)O)cc3)C=C2)c2ccc(Nc3ccc(S(=O)(=O)O)cc3)cc2)cc(S(=O)(=O)O)c1N
not listed: [13] | [19] | [20]
inactive: all other assays above

CCOC=C(C(=O)OCC)C(=O)OCC
not listed: [16] | [20]
inactive: all other assays above

NC(C(F)(F)F)C(F)(F)F
not listed: [15]
inactive: all other assays above

OCCN1CN(CCO)CN(CCO)C1
active: [1] 63.4 µM | [4] 143 µM | [6] 144 µM | [10] 173 µM | [16] 162 µM
not listed: [15] | [19]
inactive: all other assays above
